Out of some 220,000 compounds screened, about 650 (0.3%) were called active. This excerpt belongs to a sample that is enriched for actives. Unmarked numbers belong to inactive results. No stated cut-off is given here; in the data, active means inhibition above about 40%; inactive means the rest.
These molecules were tested against Coagulation factor XII (Homo sapiens) (UniProt P00748) (assay: coagulation factor XIIa activity inhibition – biochemical, 1536-well, primary screen (AID 800;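 further: 0% = enzyme with no compound and 100% = blank without enzyme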)). Settings: purified FXIIa, Boc-QGR-AMC fluorogenic substrate, 2 h; at 5 µM; stronger effect = higher value.
Sequence of Coagulation factor XII (Homo sapiens) (P00748 20-372 limits assumed): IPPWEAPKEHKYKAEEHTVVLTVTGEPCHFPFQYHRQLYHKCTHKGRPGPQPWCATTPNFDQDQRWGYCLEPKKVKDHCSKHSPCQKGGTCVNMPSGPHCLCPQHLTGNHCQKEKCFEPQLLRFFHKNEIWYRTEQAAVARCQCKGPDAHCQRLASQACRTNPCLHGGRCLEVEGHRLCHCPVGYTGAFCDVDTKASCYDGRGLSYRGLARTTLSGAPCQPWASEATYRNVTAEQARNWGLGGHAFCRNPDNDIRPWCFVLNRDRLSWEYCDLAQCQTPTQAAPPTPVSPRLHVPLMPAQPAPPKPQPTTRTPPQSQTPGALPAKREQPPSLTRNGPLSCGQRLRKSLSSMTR
Sequence of Coagulation factor XII (Homo sapiens) (P00748 373-615 limits assumed): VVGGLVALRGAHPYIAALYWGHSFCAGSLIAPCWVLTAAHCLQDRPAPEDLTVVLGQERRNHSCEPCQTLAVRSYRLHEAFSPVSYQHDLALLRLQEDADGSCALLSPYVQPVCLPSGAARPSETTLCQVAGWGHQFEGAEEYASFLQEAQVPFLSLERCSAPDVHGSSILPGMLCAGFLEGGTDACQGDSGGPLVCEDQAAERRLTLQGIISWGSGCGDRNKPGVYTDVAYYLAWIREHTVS
Cc1c(C#N)c2ncn(CC#N)c(=O)c2n1-c1ccccc1 was tested, and the inhibition was 7.67%. With C[C@H](NC(=O)c1nc[nH]c1C(=O)N[C@@H](C)C(=O)OC(C)(C)C)C(=O)OC(C)(C)C the inhibition was 12.4%. Molecule CCOC(=O)c1cn(CC)c2cc(F)c(F)cc2c1=O has an inhibition of 4.45%. Molecule COc1ccc(Nc2ncnc3sc(-c4ccccc4)cc23)c(OC)c1 has an inhibition of 4.94%. In the case of CCOC(=O)c1cc(C)nc(S(C)(=O)=O)c1C#N, the inhibition is reported as 2.84%. CN(C)/C=C1/C(=O)Nc2ccccc21 was tested, and the inhibition was 8.66%. Work on CCN1CC(CN(C)Cc2nc(-c3ccc(Cl)cc3)no2)CC1=O (configuration not stated) yielded an inhibition of 7.51%. With CCc1nnc(NC(=O)CCN(c2ccc(C)cc2)S(=O)(=O)c2ccccc2)s1 the inhibition was 49.2% (active). In the case of CCCCC1=CC2=CC(=O)C(C)(OC(=O)CC)C(=O)C2=CN1CCCOC(C)C (configuration not stated), the inhibition is reported as 7.98%. In the case of CC(C)=CCc1c(O)c(CC=C(C)C)c2occ(-c3ccc(O)cc3)c(=O)c2c1O, the inhibition is reported as 7.17%. COCCN(C(=S)Nc1cccc(Cl)c1C)C(C)c1ccco1 (configuration not stated) showed an inhibition of 6.59%. Molecule O=C(NN1C(=O)C2CCCCC2C1=O)c1ccco1 (configuration not stated) has an inhibition of 5.14%. Cc1ccc(Nc2c3c(nc4ccccc24)CCC3)cc1 showed an inhibition of 9.63%. For CCNc1nc(Oc2ccc(C(=O)OC)cc2)nc(N2CCOCC2)n1, the inhibition was 9.71%. For N#Cc1c(NCCO)ccc([N+](=O)[O-])c1NCCO, the inhibition was 12.3%. Cc1cc(=O)[nH]c(S)c1C#N showed an inhibition of -0.28%. COc1ccc(CN(Cc2ccc(OC)cc2)C(=O)c2cccs2)cc1 was tested, and the inhibition was 45.5% (active). S=c1[nH]nc(-c2cc(-c3ccccc3)n[nH]2)n1/N=C/c1c2ccccc2cc2ccccc12 gave an inhibition of 8.1%. In the case of COC(=O)CSc1ncnc2c1cnn2-c1ccc(C)cc1C, the inhibition is reported as 5.55%. Work on Cc1ccc(NC(=O)Nc2cc(-c3ccccc3)nn2C)cc1Cl yielded an inhibition of -1.26%. For O=C(NNC(=S)NCc1ccccc1)c1ccc(OC(F)F)cc1, the inhibition was -6.41%. With COC(=O)c1ccc(Oc2nc(NC(C)C)nc(SC)n2)cc1 the inhibition was 44% (active). With COc1ccc(Cl)cc1S(=O)(=O)N1CCC(O)(c2ccc(Cl)cc2)CC1 the inhibition was 3.43%. With CC1=NNC(=O)C1CC(=O)N/N=C/c1ccncc1 (configuration not stated) the inhibition was 2.75%. With CC(C)(C)C(=O)NNC(=O)c1ccc(Oc2cc(Cl)cc(Cl)c2)o1 the inhibition was 8.39%. With CNC(=O)c1cccc2nc3ccccc3nc12 the inhibition was 6.68%. In the case of CC(C)c1nc(SCC(=O)NC(=O)NC(C)(C)C)n[nH]1, the inhibition is reported as 12.8%. Molecule FC(F)(F)c1ccnc(Oc2ccc(C3=NCCS3)cc2)c1 has an inhibition of 9.29%. COc1ccc(SC[C@H](Cc2ccccc2)N2CCN(CCc3ccccc3)CCC2=O)cc1 showed an inhibition of 9.1%. With Cc1ccc(-n2ncc3c(=O)[nH]cnc32)c(C)c1 the inhibition was 54% (active). Molecule CC1Cc2ccccc2N1CC(=O)Nc1ccc(S(N)(=O)=O)cc1 (configuration not stated) has an inhibition of 7.97%. With Cc1ccc(/C=C/C(=O)O)cc1S(=O)(=O)N1CCC(Cc2ccccc2)CC1 the inhibition was 6.76%. CCCc1ccc(C(=O)[C@@H]2[C@@H](C(C)=O)N3c4ccc(F)cc4C=C[C@@H]3[C@@]23C(=O)Nc2ccccc23)cc1 was tested, and the inhibition was 8.48%. With CC/C(=N\NC(=S)NC(C)C)c1ccc(OC(F)F)cc1 the inhibition was 52.2% (active). Work on CC(=O)c1ccc(NC(=O)C2CC(=O)Nc3nc4ccccc4n32)cc1 (configuration not stated) yielded an inhibition of 8.34%. Molecule C=C(C)C(=O)Nc1cccc(C2=NOC3(C2)C[C@H](C(N)=O)N(C(=O)C(c2ccccc2)c2ccccc2)C3)c1 (some centres not stated) has an inhibition of 0.36%. With COc1ccccc1C1CCN(C(=S)Nc2ccc(Br)cc2)CC1 the inhibition was 3.05%. Molecule Cc1onc(-c2ccc(Cl)cc2)c1-c1ccnn1S(=O)(=O)c1ccc(Cl)cc1 has an inhibition of 3.87%. With O=C(c1ccc(F)cc1)n1c(=S)nc2ccccn21 the inhibition was 0.92%. With O=C(CN1C(=O)NC2(CCCCCC2)C1=O)NC1CC1 the inhibition was 0.9%. CC(C)(C)CN1C(=O)C(=O)NC[C@H]1Cc1cccc2ccccc12 was tested, and the inhibition was 4.1%. CCOC(=O)c1c(NC(=S)NC(=O)c2ccco2)sc2c1CCCC2 gave an inhibition of 23.9%. Molecule COc1ccc(CNC(=O)C2CC(c3ccc(C(F)(F)F)cc3)=NO2)cc1 (configuration not stated) has an inhibition of 7.68%. With CSc1nnc(SCc2nc3sc(C(=O)O)c(C)c3c(=O)[nH]2)s1 the inhibition was 10.1%. Molecule Cn1c(S(=O)(=O)O)nc2ccccc21 has an inhibition of -0.32%. COCCCn1c(-c2cccs2)nc2nc3ccccc3nc21 was tested, and the inhibition was -19.8%. Molecule COc1cc(NC(=O)c2cncc(-c3ccc(C#N)cc3)c2)cc(C(=O)Nc2cccc(C(F)(F)F)c2)c1 has an inhibition of 3.5%. For CCOC(=O)CC1C(=O)NCCN1c1nc2c(C)cccn2c(=O)c1/C=C1\SC(=S)N(C(C)CC)C1=O (configuration not stated), the inhibition was 14%. CCCc1c(C(=O)Nc2ccc(F)cc2)cnn1-c1ccccc1 gave an inhibition of -0.53%. O=C(NC1CC1)C1=C[C@H](c2c[nH]c3ccccc23)C[C@H](OCc2ccc(CO)cc2)O1 gave an inhibition of 1.62%. Molecule CCN(CC)C(=O)CC(c1ccc2c(c1)OCO2)c1c(OC)cc(OC)c2c(-c3ccccc3)cc(=O)oc12 (configuration not stated) has an inhibition of -2.49%. Work on CCOC(=O)C(=CNNc1ccsc1C(=O)OC)C(=O)OCC yielded an inhibition of 8.52%. CN(C)c1ccnc2sc3c(=O)n(Cc4ccccc4)cnc3c12 gave an inhibition of 2.78%. CCOCCn1c(-c2ccccc2)nc2ccccc21 was tested, and the inhibition was 9.94%. Molecule CCC/C(C)=N\Nc1nc2c(c(=O)n(C)c(=O)n2C)n1C has an inhibition of 5.02%. Cc1ccc(S(=O)(=O)N2CCN(C(=O)COC(=O)c3c(C)noc3C)CC2)c(C)c1 gave an inhibition of 7.88%. Work on CCOC(=O)c1c(C)oc(C)c(C(=O)OCC)c1=O yielded an inhibition of 8.51%.
